# What was measured:
# Assay in all cases: DAPPL (digital affinity profiling via proximity ligation, sequencing); 10 mM Tris-HCl pH 7.5, 50 mM NaCl, 1 mM DTT, 4% glycerol, room temperature, 30 min; GST-TFs on glutathione beads, 16-mer random dsDNA library, 0.1% formaldehyde crosslink after washing; high values mean tight binding
# FLI1 = biological target: T1, FLI1 (Homo sapiens, UniProt Q01543 1-452); settings: protein: recombinant; tags: N-terminal GST; dsDNA, one strand shown
# T1 sequence: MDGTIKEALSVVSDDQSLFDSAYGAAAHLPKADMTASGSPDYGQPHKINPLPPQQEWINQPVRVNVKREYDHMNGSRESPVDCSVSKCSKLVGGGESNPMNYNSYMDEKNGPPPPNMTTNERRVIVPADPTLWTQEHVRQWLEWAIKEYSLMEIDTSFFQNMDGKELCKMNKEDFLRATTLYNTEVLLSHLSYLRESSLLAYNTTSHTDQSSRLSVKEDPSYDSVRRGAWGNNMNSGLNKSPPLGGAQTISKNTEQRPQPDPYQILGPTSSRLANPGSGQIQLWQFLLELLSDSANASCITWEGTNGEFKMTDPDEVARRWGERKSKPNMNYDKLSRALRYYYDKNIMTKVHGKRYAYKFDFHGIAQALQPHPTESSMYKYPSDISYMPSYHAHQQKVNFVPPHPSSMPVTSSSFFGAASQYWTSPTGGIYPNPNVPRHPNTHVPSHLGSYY
# In short: (§1)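 Binding signal is each hexamer's read frequency for a factor divided by its frequency in the tag-only sample. The factors were GST-fused human transcription factors from yeast, captured on glutathione beads, DNA-barcoded and pooled with that sample. Pools were incubated with 200 nmole of a random double-stranded 16-mer DNA library in Tris/NaCl/DTT/glycerol buffer at room temperature for 30 min, then washed, crosslinked with 0.1% formaldehyde, proximity-ligated with BsaI/T4 ligase (1 h, 37 °C), PCR-amplified and sequenced on an Illumina NextSeq500.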
# ELK1 = biological target: T2, ELK1 (Homo sapiens, UniProt P19419 1-428); settings: protein: recombinant; tags: N-terminal GST; dsDNA, one strand shown
# T2 sequence: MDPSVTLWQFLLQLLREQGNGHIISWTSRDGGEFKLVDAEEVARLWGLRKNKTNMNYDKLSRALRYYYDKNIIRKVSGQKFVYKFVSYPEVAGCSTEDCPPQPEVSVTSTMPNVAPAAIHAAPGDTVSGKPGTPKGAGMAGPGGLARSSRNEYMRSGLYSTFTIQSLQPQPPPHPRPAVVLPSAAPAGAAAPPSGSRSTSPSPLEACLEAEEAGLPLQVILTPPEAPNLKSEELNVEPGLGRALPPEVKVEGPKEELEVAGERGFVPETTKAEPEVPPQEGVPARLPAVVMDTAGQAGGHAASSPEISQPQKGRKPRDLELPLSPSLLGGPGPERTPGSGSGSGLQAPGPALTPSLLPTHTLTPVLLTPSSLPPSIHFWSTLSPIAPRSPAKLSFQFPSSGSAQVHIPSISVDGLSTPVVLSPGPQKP
# In short: as §1
# GABPA = biological target: T3, GABPA (Homo sapiens, UniProt Q06546 1-454); settings: protein: recombinant; tags: N-terminal GST; dsDNA, one strand shown
# T3 sequence: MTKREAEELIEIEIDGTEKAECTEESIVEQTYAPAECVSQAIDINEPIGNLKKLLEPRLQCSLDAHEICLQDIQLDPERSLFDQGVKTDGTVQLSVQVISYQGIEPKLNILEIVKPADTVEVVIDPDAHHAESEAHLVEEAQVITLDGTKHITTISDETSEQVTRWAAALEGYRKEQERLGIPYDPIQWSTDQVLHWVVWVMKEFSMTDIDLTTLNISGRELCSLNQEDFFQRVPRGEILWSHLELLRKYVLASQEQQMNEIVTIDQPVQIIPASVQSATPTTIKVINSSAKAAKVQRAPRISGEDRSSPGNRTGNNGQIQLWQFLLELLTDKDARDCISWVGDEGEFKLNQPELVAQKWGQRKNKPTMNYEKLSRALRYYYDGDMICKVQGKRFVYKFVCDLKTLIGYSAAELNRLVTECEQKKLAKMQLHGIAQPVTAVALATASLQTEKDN
# In short: as §1
# ERG = biological target: T4, ERG (Homo sapiens, UniProt P11308 1-479); settings: protein: recombinant; tags: N-terminal GST; dsDNA, one strand shown
# T4 sequence: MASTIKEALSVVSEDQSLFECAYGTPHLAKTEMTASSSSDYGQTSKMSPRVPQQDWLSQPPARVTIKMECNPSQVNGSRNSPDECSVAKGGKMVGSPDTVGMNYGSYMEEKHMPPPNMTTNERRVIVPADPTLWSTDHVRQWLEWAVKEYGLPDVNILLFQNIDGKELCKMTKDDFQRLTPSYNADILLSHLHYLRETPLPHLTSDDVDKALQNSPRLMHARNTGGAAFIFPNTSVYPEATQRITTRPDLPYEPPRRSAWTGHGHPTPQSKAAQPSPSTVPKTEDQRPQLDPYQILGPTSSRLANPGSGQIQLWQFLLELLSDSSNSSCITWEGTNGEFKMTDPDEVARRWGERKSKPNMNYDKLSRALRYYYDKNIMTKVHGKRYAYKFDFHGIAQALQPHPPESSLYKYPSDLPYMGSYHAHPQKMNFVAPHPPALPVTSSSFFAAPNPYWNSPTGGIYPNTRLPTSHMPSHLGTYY
# In short: as §1
# ELF1 = ELF1 (Homo sapiens, UniProt P32519 1-619); settings: protein: recombinant; tags: N-terminal GST; dsDNA, one strand shown
# In short: as §1
# EHF = biological target: T5, EHF (Homo sapiens, UniProt Q9NZC4 1-300); settings: protein: recombinant; tags: N-terminal GST; dsDNA, one strand shown
# T5 sequence: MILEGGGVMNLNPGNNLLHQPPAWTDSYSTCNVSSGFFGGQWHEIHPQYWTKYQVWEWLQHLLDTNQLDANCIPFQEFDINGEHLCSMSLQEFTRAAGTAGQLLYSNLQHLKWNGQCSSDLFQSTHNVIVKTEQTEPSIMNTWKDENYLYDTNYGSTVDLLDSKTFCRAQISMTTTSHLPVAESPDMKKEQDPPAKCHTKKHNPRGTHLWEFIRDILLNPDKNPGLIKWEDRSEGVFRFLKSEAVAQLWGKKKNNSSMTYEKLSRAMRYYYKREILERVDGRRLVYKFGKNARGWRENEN
# In short: as §1
# SPI1 = SPI1 (Homo sapiens, UniProt P17947 1-270); settings: protein: recombinant; tags: N-terminal GST; dsDNA, one strand shown
# In short: as §1
# SPIB = SPIB (Homo sapiens, UniProt Q01892 1-262); settings: protein: recombinant; tags: N-terminal GST; dsDNA, one strand shown
# In short: as §1
# ELK3 = biological target: T6, ELK3 (Homo sapiens, UniProt P41970 1-407); settings: protein: recombinant; tags: N-terminal GST; dsDNA, one strand shown
# T6 sequence: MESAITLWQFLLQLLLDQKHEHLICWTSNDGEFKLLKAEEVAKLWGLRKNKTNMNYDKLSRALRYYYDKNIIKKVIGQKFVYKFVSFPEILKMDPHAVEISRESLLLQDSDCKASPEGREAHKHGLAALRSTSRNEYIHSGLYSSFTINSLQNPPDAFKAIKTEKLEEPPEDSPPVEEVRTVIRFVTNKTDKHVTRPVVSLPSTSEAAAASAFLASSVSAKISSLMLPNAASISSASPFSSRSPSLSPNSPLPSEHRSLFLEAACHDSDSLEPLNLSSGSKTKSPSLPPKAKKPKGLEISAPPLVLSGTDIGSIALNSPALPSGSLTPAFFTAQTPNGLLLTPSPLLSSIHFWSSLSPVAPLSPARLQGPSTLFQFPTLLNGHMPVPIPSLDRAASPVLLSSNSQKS
# In short: as §1
# FEV = biological target: T7, FEV (Homo sapiens, UniProt Q99581 1-238); settings: protein: recombinant; tags: N-terminal GST; dsDNA, one strand shown
# T7 sequence: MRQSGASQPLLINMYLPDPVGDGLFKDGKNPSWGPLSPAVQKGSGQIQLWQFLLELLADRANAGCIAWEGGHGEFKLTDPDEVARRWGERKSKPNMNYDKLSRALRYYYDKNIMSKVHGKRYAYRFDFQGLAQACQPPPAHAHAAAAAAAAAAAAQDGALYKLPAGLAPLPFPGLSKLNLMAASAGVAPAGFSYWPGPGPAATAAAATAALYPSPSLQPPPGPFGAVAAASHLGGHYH
# In short: as §1
# ETV5 = ETV5 (Homo sapiens, UniProt P41161 1-510); settings: protein: recombinant; tags: N-terminal GST; dsDNA, one strand shown
# In short: as §1
# HSF1 = HSF1 (Homo sapiens, UniProt Q00613 1-529); settings: protein: recombinant; tags: N-terminal GST; chain copies: 3; dsDNA, one strand shown
# In short: as §1
# SPIC = biological target: T8, SPIC (Homo sapiens, UniProt Q8N5J4 1-248); settings: protein: recombinant; tags: N-terminal GST; dsDNA, one strand shown
# T8 sequence: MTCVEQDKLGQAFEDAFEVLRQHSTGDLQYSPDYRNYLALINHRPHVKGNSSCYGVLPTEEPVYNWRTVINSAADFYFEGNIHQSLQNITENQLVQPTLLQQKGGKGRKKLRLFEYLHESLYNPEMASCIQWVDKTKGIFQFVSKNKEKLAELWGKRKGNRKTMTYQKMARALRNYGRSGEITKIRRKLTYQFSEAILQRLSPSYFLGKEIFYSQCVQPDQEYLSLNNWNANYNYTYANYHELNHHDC
# In short: as §1
# ELF4 = ELF4 (Homo sapiens, UniProt Q99607 1-663); settings: protein: recombinant; tags: N-terminal GST; dsDNA, one strand shown
# In short: as §1
# ELK4 = biological target: T9, ELK4 (Homo sapiens, UniProt P28324-2 1-405); settings: protein: recombinant; tags: N-terminal GST; dsDNA, one strand shown
# T9 sequence: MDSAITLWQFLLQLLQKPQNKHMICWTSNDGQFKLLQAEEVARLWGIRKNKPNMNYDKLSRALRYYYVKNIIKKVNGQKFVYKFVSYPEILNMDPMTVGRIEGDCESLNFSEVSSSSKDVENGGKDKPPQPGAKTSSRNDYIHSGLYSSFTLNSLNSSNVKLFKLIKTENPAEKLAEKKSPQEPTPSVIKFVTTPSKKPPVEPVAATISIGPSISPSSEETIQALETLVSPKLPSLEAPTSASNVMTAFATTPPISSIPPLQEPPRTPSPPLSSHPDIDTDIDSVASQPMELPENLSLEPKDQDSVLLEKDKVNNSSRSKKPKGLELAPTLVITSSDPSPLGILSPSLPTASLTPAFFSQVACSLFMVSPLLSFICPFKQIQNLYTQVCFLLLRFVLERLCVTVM
# In short: as §1
# ETV2 = biological target: T10, ETV2 (Homo sapiens, UniProt O00321 1-342); settings: protein: recombinant; tags: N-terminal GST; dsDNA, one strand shown
# T10 sequence: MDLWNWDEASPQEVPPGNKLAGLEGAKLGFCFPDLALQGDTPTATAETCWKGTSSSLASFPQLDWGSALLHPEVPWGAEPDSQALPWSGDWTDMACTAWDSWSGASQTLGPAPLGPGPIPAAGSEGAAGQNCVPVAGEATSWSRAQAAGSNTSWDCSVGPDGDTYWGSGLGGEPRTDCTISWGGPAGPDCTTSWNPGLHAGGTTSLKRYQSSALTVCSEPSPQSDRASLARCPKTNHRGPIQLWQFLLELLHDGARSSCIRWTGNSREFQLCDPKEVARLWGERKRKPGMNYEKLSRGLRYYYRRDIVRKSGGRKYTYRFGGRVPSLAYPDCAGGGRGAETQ
# In short: as §1
# ELF3 = biological target: T11, ELF3 (Homo sapiens, UniProt P78545 1-371); settings: protein: recombinant; tags: N-terminal GST; dsDNA, one strand shown
# T11 sequence: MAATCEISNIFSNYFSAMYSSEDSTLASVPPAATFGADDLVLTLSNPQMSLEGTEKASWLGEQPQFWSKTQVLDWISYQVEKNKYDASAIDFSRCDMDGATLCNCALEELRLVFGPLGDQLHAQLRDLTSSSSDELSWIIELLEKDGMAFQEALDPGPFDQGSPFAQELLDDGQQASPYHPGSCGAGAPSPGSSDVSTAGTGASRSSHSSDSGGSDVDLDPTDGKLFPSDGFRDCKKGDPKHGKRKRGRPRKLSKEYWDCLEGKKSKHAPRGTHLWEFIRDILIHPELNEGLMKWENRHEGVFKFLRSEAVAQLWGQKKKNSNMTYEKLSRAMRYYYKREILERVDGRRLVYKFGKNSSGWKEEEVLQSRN
# In short: as §1
# CRX = CRX (Homo sapiens, UniProt O43186 1-299); settings: protein: recombinant; tags: N-terminal GST; dsDNA, one strand shown
# In short: as §1
# ETV1 = ETV1 (Homo sapiens, UniProt P50549 1-477); settings: protein: recombinant; tags: N-terminal GST; dsDNA, one strand shown
# In short: as §1
# CRX, sequence (O43186 whole entry): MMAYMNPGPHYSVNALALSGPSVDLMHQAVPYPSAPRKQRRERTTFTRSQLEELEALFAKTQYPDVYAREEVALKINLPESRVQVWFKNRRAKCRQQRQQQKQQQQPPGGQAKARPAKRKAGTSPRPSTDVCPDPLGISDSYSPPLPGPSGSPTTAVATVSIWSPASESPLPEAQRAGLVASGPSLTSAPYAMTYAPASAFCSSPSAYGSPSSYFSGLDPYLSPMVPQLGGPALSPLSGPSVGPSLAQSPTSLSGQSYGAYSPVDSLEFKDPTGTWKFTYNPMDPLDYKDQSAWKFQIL
# ELF4, sequence (Q99607 whole entry): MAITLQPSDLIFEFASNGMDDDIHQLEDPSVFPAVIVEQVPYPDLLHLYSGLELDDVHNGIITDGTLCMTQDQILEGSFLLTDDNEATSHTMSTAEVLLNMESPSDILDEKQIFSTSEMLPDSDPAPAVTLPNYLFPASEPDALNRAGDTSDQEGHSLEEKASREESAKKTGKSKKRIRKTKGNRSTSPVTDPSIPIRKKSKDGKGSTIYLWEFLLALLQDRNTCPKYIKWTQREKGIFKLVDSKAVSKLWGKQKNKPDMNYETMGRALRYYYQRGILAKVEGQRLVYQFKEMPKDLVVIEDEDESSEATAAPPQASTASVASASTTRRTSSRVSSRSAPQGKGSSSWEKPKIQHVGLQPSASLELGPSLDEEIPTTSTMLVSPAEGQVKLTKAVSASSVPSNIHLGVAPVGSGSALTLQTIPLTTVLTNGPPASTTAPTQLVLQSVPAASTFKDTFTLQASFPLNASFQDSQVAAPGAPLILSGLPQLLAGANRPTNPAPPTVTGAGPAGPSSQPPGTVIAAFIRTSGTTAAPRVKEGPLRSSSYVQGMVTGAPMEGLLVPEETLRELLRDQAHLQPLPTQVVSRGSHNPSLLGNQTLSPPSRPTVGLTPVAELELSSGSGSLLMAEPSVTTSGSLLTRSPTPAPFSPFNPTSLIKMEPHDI
# ETV5, sequence (P41161 whole entry): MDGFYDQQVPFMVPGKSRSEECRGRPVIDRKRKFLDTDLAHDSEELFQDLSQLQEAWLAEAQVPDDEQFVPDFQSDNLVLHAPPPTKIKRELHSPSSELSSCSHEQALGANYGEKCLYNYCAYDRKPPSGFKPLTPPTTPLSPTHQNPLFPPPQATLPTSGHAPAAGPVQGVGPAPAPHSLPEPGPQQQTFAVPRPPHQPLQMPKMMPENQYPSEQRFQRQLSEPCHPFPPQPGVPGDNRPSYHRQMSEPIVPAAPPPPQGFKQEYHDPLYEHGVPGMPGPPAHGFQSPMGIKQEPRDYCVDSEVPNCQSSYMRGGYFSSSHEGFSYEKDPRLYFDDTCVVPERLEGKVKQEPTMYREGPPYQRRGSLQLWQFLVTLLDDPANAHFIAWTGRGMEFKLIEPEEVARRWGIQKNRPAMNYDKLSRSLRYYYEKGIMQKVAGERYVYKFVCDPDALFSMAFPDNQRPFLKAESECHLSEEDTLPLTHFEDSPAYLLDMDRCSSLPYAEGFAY
# ETV1, sequence (P50549 whole entry): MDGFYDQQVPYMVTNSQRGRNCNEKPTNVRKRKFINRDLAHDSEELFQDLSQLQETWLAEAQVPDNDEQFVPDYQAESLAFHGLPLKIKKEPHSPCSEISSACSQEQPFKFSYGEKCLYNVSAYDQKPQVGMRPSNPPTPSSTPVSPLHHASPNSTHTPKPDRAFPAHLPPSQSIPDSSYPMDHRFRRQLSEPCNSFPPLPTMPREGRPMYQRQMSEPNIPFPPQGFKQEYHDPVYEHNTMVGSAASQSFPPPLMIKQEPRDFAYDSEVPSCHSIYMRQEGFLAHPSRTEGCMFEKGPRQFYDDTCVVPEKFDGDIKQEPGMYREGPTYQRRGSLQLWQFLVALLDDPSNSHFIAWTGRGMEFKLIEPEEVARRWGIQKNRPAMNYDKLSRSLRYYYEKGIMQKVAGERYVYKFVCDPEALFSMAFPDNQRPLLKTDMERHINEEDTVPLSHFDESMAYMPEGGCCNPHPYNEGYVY
# HSF1, sequence (Q00613 whole entry): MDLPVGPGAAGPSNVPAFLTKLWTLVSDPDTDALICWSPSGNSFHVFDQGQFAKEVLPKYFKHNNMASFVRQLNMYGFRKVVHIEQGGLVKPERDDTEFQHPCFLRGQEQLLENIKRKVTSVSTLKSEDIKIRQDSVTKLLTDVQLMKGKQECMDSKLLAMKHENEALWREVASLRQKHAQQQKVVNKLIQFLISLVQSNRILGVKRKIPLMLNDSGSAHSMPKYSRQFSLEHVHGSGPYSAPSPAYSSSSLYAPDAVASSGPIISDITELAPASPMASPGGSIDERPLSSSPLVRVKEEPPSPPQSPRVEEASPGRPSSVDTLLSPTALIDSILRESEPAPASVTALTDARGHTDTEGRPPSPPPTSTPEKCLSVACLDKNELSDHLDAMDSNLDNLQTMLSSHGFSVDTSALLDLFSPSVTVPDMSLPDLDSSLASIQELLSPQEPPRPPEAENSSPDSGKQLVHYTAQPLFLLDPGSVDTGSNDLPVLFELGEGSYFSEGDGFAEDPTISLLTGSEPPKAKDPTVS
# SPIB, sequence (Q01892 whole entry): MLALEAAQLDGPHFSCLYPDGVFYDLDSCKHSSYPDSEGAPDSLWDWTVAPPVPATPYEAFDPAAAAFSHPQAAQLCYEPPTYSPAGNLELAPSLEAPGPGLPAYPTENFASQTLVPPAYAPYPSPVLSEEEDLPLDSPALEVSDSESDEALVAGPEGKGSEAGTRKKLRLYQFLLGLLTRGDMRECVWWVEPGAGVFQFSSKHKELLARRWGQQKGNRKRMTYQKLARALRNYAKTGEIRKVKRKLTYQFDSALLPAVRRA
# ELF1, sequence (P32519 whole entry): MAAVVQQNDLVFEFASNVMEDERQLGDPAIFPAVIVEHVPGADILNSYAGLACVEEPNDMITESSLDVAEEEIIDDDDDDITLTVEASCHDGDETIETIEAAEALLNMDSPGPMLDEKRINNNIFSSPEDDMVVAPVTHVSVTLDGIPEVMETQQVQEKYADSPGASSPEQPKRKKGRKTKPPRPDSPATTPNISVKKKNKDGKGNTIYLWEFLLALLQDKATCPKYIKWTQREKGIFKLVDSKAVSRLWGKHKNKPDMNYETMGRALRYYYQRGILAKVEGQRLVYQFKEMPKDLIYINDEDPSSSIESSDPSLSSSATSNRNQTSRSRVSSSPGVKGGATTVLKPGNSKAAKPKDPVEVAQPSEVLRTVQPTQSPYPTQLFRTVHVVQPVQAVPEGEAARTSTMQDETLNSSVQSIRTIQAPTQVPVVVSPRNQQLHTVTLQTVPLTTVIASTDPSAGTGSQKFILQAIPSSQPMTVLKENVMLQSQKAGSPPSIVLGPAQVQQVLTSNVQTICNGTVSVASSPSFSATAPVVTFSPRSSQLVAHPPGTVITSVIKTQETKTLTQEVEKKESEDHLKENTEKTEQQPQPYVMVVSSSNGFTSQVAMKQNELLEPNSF
sequence,measurement,setting,value
ATTACT,binding signal,FLI1,"1.3 fold enrichment (6-mer frequency, TF over GST control)"
same,binding signal,ELK1,"1.12 fold enrichment (6-mer frequency, TF over GST control)"
same,binding signal,GABPA,"1.29 fold enrichment (6-mer frequency, TF over GST control)"
same,binding signal,ERG,"1.22 fold enrichment (6-mer frequency, TF over GST control)"
same,binding signal,ELF1,"1.28 fold enrichment (6-mer frequency, TF over GST control)"
same,binding signal,EHF,"1.27 fold enrichment (6-mer frequency, TF over GST control)"
same,binding signal,SPI1,"1.28 fold enrichment (6-mer frequency, TF over GST control)"
same,binding signal,SPIB,"1.33 fold enrichment (6-mer frequency, TF over GST control)"
same,binding signal,ELK3,"1.24 fold enrichment (6-mer frequency, TF over GST control)"
same,binding signal,FEV,"1.27 fold enrichment (6-mer frequency, TF over GST control)"
same,binding signal,ETV5,"1.23 fold enrichment (6-mer frequency, TF over GST control)"
same,binding signal,HSF1,"1.66 fold enrichment (6-mer frequency, TF over GST control)"
same,binding signal,SPIC,"1.38 fold enrichment (6-mer frequency, TF over GST control)"
same,binding signal,ELF4,"1.19 fold enrichment (6-mer frequency, TF over GST control)"
same,binding signal,ELK4,"1.39 fold enrichment (6-mer frequency, TF over GST control)"
same,binding signal,ETV2,"1.48 fold enrichment (6-mer frequency, TF over GST control)"
same,binding signal,ELF3,"1.39 fold enrichment (6-mer frequency, TF over GST control)"
same,binding signal,CRX,"2.22 fold enrichment (6-mer frequency, TF over GST control)"
same,binding signal,ETV1,"1.35 fold enrichment (6-mer frequency, TF over GST control)"

# From PMC7862700, “An all-to-all approach to the identification of sequence-specific readers for epigenetic DNA modifications on cytosine”
